# Measured values taken from the supplement of paper PMC10849652.
# The full data set covers some 7,900 targets. This sample favours those with a hit. About 0.6% of all pairs of compound and target were hits. A number with no mark means an inactive call.
# What was measured:
# Test in all cases: log2 fold change, soluble protein after heating vs DMSO (PISA); higher = thermal stabilisation; K562 cells, 10 uM, 30 min; active = over 0.2 and 3.5 SD of the protein, either way, in both replicates (recomputed)
# [1] = compound: Cc1ccc(NC(=O)c2ccc(CN3CC[C@H](N(C)C)C3)c(C(F)(F)F)c2)cc1Nc1nccc(-c2cncnc2)n1 [bafetinib]
# Outline: (§1)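 For each measurement, 10 μM compound was applied for 30 min to K562 cells at 2×10^6 cells/mL. Aliquots were heated for 3 min across 48°C-58°C, pooled, and extracted in PBS with 0.5% NP-40 at 4°C; the supernatant after 21,000xg for 90 min was soluble protein. This was quantified by TMTpro 16plex LC-MS/MS with channel sums equalised, and thermal stability was reported relative to control samples from duplicates, on a log2 fold-change scale.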
# [2] = compound: NC(=O)Nc1cc(-c2cccc(F)c2)sc1C(=O)N[C@H]1CCCNC1
# Outline: as §1
# [3] = compound: NCC(=O)Nc1ccc(-n2nc(C(F)(F)F)cc2-c2ccc3c(ccc4ccccc43)c2)cc1
# Outline: as §1
# [4] = compound: Nc1ccccc1NC(=O)c1ccc(CNC(=O)OCc2cccnc2)cc1 [entinostat]
# Outline: as §1
# [5] = compound: Cc1cn(-c2cc(NC(=O)c3ccc(C)c(Nc4nccc(-c5cccnc5)n4)c3)cc(C(F)(F)F)c2)cn1 [nilotinib]
# Outline: as §1
# [6] = compound: Cc1nc(Nc2n[nH]c3c2CN(C(=O)N[C@H](CN(C)C)c2ccccc2)C3(C)C)c2sccc2n1
# Outline: as §1
# [7] = compound: Cc1nc(Nc2ncc(C(=O)Nc3c(C)cccc3Cl)s2)cc(N2CCN(CCO)CC2)n1 [dasatinib]
# Outline: as §1
# [8] = compound: Cc1ncc(-c2ccnc(Nc3ccc(S(C)(=O)=O)cc3)n2)n1C(C)C
# Outline: as §1
# [9] = compound: Cn1cc(-c2ccc3c(c2)CCN3C(=O)Cc2cccc(C(F)(F)F)c2)c2c(N)ncnc21
# Outline: as §1
# [10] = compound: Cn1cc(-c2ccc3nnc(C(F)(F)c4ccc5ncccc5c4)n3n2)cn1
# Outline: as §1
# [11] = compound: Cn1cncc1[C@@](N)(c1ccc(Cl)cc1)c1ccc2c(c1)c(-c1cccc(Cl)c1)cc(=O)n2C [tipifarnib]
# Outline: as §1
# [12] = compound: FC(F)(F)c1ccc(/C=C/c2nc(COc3ccc(CCCCn4ccnn4)cc3)co2)cc1 [mubritinib]
# Outline: as §1
# [13] = compound: NC1(c2ccc(-c3nc4ccn5c(=O)[nH]nc5c4cc3-c3ccccc3)cc2)CCC1
# Outline: as §1
# [14] = compound: O=C(CCCCCCNC(=O)c1cnc(N(c2ccccc2)c2ccccc2Cl)nc1)NO [citarinostat]
# Outline: as §1
# [15] = compound: O=C(O)c1ccc2c(c1)nc(Nc1cccc(Cl)c1)c1ccncc12 [silmitasertib]
# Outline: as §1
# [16] = compound: O=C1NC(=O)C(c2cnc3ccccn23)=C1c1cn2c3c(cc(F)cc13)CN(C(=O)N1CCCCC1)CC2
# Outline: as §1
# [17] = compound: c1cc(OCCN2CCCCC2)cc(-c2n[nH]c3ccc(-c4nnc[nH]4)cc23)c1
# Outline: as §1
# [18] = compound: NC(=O)c1cnc(N[C@@H]2CCCC[C@@H]2N)nc1Nc1cccc(-n2nccn2)c1
# Outline: as §1
# [19] = compound: Cc1cccc(CC(=O)N2CCc3c2ccc(-c2cn(C)c4ncnc(N)c24)c3F)n1
# Outline: as §1
# [20] = compound: O=C(CCCCCCC(=O)Nc1ccccc1)NO [vorinostat]
# Outline: as §1
# Sequence of UniProt P53370 (P53370 whole entry, looked up): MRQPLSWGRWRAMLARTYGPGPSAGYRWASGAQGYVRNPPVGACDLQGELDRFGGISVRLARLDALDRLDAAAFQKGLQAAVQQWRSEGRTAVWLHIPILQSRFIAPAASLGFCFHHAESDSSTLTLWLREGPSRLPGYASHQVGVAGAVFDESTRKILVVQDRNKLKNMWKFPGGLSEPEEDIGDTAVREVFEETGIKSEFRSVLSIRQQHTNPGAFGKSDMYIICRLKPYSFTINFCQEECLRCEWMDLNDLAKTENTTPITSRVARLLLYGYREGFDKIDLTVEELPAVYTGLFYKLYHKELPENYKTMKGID
# Sequence of UniProt Q99549 (Q99549 whole entry, looked up): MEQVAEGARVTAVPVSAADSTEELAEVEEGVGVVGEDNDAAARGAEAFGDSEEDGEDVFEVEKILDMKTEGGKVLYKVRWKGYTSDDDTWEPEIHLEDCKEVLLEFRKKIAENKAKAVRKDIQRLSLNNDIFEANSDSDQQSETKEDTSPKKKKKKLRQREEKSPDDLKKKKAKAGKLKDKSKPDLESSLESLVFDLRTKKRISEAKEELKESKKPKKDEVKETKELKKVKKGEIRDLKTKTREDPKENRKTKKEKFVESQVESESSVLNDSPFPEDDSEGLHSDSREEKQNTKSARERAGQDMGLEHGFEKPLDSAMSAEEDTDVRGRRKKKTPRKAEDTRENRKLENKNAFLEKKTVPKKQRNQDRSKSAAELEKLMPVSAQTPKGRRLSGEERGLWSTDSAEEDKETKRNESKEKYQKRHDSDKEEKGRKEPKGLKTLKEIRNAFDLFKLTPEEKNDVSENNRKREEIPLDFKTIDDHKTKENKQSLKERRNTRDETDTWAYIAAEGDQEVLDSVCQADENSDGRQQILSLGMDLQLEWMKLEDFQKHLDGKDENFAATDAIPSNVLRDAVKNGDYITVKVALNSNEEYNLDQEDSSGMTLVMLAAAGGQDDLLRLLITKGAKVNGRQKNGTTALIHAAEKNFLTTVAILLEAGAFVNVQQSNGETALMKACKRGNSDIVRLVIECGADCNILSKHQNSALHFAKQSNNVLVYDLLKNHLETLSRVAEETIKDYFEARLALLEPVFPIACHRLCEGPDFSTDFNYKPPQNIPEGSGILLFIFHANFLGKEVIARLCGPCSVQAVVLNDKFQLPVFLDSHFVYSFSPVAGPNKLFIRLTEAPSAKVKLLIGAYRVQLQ
# Sequence of UniProt Q8N573 (Q8N573 whole entry, looked up): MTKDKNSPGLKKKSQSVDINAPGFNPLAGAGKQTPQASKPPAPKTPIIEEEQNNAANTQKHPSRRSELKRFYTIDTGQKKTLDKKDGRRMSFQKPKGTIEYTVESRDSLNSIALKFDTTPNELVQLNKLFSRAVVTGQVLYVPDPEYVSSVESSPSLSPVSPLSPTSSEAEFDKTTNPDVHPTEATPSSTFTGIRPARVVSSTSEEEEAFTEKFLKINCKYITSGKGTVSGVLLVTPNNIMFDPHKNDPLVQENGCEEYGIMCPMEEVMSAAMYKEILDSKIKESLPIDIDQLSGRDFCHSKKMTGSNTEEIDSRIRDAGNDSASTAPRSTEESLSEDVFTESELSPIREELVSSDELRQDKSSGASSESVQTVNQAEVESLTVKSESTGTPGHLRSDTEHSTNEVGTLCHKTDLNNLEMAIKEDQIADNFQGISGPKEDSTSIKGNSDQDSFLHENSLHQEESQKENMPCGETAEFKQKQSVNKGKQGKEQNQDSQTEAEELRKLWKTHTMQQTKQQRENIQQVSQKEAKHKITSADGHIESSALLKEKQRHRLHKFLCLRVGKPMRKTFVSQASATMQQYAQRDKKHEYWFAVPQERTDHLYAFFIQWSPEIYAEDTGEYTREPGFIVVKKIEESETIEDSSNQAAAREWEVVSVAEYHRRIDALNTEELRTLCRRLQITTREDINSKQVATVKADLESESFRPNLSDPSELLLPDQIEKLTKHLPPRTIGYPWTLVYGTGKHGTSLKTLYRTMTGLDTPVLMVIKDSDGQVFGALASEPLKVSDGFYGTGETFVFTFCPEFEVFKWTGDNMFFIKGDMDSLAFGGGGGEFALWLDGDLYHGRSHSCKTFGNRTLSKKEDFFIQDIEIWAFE
# Sequence of UniProt Q5VVJ2 (Q5VVJ2 whole entry, looked up): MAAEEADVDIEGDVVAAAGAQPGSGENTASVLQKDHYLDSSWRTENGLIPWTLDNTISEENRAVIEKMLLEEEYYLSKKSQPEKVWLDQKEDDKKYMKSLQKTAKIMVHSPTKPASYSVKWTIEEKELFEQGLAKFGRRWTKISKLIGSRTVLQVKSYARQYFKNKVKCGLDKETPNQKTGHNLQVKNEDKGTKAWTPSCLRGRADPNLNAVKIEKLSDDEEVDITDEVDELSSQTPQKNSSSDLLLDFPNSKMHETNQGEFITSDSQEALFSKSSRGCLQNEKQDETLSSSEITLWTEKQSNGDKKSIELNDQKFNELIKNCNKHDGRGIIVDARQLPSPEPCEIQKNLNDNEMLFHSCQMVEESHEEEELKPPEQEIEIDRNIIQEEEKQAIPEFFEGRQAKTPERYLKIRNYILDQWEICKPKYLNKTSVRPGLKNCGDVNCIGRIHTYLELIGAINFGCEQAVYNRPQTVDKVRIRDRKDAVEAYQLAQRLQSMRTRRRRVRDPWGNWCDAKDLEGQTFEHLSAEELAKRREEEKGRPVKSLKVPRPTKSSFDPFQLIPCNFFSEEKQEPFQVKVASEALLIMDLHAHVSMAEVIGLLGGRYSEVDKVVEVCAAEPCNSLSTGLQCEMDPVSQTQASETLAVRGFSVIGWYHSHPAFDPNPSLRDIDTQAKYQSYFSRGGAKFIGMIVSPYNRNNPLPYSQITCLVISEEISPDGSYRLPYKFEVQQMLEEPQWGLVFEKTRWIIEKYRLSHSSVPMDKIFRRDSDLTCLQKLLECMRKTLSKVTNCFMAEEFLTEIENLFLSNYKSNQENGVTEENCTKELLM
# Sequence of UniProt Q9BVC4 (Q9BVC4 whole entry, looked up): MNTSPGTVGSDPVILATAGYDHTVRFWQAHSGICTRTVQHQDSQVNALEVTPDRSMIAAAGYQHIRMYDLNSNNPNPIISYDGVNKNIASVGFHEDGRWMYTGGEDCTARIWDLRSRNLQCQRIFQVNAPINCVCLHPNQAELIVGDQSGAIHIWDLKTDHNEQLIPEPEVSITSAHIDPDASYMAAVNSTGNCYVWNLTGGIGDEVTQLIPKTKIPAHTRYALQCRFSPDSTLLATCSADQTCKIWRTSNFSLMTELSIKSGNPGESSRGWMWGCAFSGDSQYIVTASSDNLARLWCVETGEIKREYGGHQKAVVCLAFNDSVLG
# Sequence of UniProt P49321 (P49321 whole entry, looked up): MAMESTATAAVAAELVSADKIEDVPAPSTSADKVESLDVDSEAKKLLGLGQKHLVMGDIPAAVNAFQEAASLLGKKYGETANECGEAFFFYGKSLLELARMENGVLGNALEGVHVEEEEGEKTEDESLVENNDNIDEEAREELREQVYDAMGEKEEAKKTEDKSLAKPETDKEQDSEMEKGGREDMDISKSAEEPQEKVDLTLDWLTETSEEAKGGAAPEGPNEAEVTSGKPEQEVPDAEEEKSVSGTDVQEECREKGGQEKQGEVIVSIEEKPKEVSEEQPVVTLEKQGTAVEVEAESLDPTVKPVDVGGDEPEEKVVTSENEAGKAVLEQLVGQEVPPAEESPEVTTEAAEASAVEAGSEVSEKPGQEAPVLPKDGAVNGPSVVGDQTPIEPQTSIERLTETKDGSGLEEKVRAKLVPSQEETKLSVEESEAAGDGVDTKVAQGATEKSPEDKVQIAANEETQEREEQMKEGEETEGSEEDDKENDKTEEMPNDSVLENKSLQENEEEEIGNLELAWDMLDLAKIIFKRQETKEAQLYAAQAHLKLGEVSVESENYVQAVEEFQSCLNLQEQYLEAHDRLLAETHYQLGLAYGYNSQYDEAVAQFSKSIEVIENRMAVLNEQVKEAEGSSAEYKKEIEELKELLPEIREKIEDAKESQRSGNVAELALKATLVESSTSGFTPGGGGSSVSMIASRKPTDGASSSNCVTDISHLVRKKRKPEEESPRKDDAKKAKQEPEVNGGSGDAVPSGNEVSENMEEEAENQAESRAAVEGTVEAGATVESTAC
Target,log2 fold change [1],log2 fold change [2],log2 fold change [3],log2 fold change [4],log2 fold change [5],log2 fold change [6],log2 fold change [7],log2 fold change [8],log2 fold change [9],log2 fold change [10],log2 fold change [11],log2 fold change [12],log2 fold change [13],log2 fold change [14],log2 fold change [15],log2 fold change [16],log2 fold change [17],log2 fold change [18],log2 fold change [19],log2 fold change [20]
NDUFA7 (UniProt M0R0N0),-0.052,-0.307,-0.344,-0.063,–,–,–,–,–,–,–,–,–,–,–,–,–,–,–,–
NUDT6 (UniProt P53370),–,–,0.298,–,-0.1,0.083,-0.005,0.08,0.426,0.05,-0.022,-0.049,0.149,0.164,-0.517 (active),-0.097,-0.385,–,–,–
MPHOSPH8 isoform 2 (UniProt Q99549),–,0.257,-0.018,-0.191,–,–,-0.025,–,-0.019,-0.116,0.01,0.031,0.161,–,-0.083,0.189,–,0.004,–,–
NA (UniProt J3KR12),0.338,–,–,–,0.208,-0.221,–,-0.196,–,-0.112,–,0.16,-0.292,–,-0.108,0.427,–,–,–,–
MYSM1 (UniProt Q5VVJ2),-0.138,-0.205,–,0.237,–,–,–,–,–,0.18,–,–,–,0.564,–,–,0.174,–,–,–
NCK1 (UniProt P16333),0.062,-0.118,-0.112,0.085,-0.069,-0.421,-0.138,0.046,-0.086,-0.044,0.008,-0.058,-0.056,–,0.077,-0.194,–,-0.247,–,–
MRPS26 (UniProt Q9BYN8),0.275,-0.067,0.092,0.022,–,–,-0.031,–,0.007,0.135,-0.142,0.088,-0.088,-0.04,-0.044,-0.039,0,-0.022,-0.003,0.171
OXR1 isoform 2 (UniProt Q8N573),–,–,-0.046,–,-0.028,-0.002,0,-0.094,0.15,0.099,-0.019,–,–,0.013,–,-0.096,-0.053,0.054,-0.009,0.01
MRPS21 (UniProt P82921),0.382,-0.009,0.095,-0.004,-0.347,0.137,-0.284,-0.002,0.036,0.017,-0.028,0.277,-0.003,0.07,-0.156,0.024,-0.05,0.137,–,–
NASP isoform 2 (UniProt P49321),–,–,–,–,–,–,–,–,–,–,–,-0.347,0.24,–,-0.475,–,–,–,–,–
MLST8 (UniProt Q9BVC4),0.005,0.064,-0.082,0.127,-0.125,0.085,-0.152,-0.059,0.028,–,-0.109,0.1,-0.182,0.043,0.105,-0.03,-0.025,-0.201,–,–
